Data on 45 compounds can be found in the supplement of paper PMC10498489.

Among all 2,300 compounds or so, about 330 (14%) showed activity.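 The calls were made as follows: active = median modified Z-score above 1.96; inactive = 1.96 or below.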 Not all results are given here.

For the experiment, the system named is HepG2 Srxn1-GFP reporter cells (+30 nM CDDO-Me). Kind of experiment: Srxn1-GFP intensity median modified Z-score relative to plate median; higher = stronger NRF2 / oxidative stress reporter activation, active = hit call of the paper. The following applies: 10 µM; exposure time: 24h. In a few lines:
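The per-plate modified Z-score of GFP intensity, taken as a median across replicates, is what each value represents. Three replicate plates of HepG2 Srxn1-GFP BAC reporter cells were exposed for 24 h to an NRF2 activator at 30 nM combined with compound at 10 μM (≤0.1% DMSO). Cytoplasmic GFP per cell was read from confocal images, excluding any with under 100 cells, and scaling used 1.4826 × median absolute deviation.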
In the case of `CCOc1ccc2ccccc2c1C(=O)NC1C(=O)N2C1SC(C)(C)C2C(=O)O` (stereo not given) [euspeclibcmpd2391], the “Srxn1-GFP intensity median modified Z-score” value was -0.175 (inactive).
In the case of `O=C(O)c1cc(O)c(=O)c2c(O)c(O)c(O)cc2c1` [euspeclibcmpd1713] it was -0.567 (inactive).
The figure for `CC[C@H]1OC(=O)C(C)[C@@H](O[C@H]2C[C@@](C)(OC)[C@@H](O)[C@H](C)O2)[C@H](C)[C@@H](O[C@@H]2O[C@H](C)C[C@H](N(C)C)[C@H]2O)[C@](C)(O)CC(C)C(=NOCOCCOC)C(C)[C@@H](O)[C@]1(C)O` (stereo partly drawn) [euspeclibcmpd567] is -0.00752 (inactive); for `NC(=O)NC(CC(=O)O)C(=O)O` (stereo not given) it is 1.02 (inactive); for `OC[C@@H](O)[C@H](O)[C@@H](O)[C@H](O)CO` [euspeclibcmpd2232] it is 0.317 (inactive).
The figure for `OC[C@H]1O[C@@H](O[C@H]2[C@H](O)[C@@H](O)[C@@H](O)O[C@@H]2CO)[C@H](O)[C@@H](O)[C@@H]1O` [euspeclibcmpd2099] is -0.374 (inactive).
Turning to `O=C(CCc1ccc(O)cc1)c1c(O)cc(O)cc1O` [euspeclibcmpd1518], the “Srxn1-GFP intensity median modified Z-score” value was 16.3 (active).
The figure for `CC(=O)Oc1cccc2c1C(=O)c1c(OC(C)=O)cc(C(=O)O)cc1C2=O` [euspeclibcmpd1072] is 4.68 (active).
Consider `Cc1cc(=NC(=O)C2C(=O)c3ccccc3S(=O)(=O)N2C)[nH]o1` (stereo not given) [euspeclibcmpd552], for which the “Srxn1-GFP intensity median modified Z-score” value was -0.344 (inactive).
The figure for `NCCc1c[nH]cn1` [euspeclibcmpd147] is 0.0512 (inactive).
The figure for `CC(c1ncncc1F)[C@](O)(Cn1cncn1)c1ccc(F)cc1F` (stereo not given in full) [euspeclibcmpd477] is -0.000648 (inactive).
In the case of `CC(=O)COc1ccc2c(C)cc(=O)oc2c1` it was 1.43 (inactive); in that of `COc1cc(C)c2c(c1C=O)Oc1c(c(C)c(O)c3c(O)oc(O)c13)OC2=O` [euspeclibcmpd1947], 0.6 (inactive); in that of `COC(=O)C1=C(C)N=C(C)C(C(=O)OCC(C)C)C1c1ccccc1[N+](=O)[O-]` (stereo not drawn) [euspeclibcmpd766], 10.8 (active).
Consider `N#C[C@@H]1C[C@@H]2C[C@@H]2N1C(=O)C(N)C12CC3CC(CC(O)(C3)C1)C2` (stereo not given in full) [euspeclibcmpd1283], for which the “Srxn1-GFP intensity median modified Z-score” value is -0.27 (inactive).
For `O=C(Nc1cc(Cl)cc(Cl)c1O)c1c(O)c(Cl)cc(Cl)c1Cl` [euspeclibcmpd2236], the “Srxn1-GFP intensity median modified Z-score” value was 4.91 (active).
The figure for `COc1cc(/C=C/C(=O)N2CC=CCC2=O)cc(OC)c1OC` [euspeclibcmpd1434] is 1.01 (inactive); for `Nc1c(Br)cc(Br)cc1CNC1CCC(O)CC1` (stereo not given) [euspeclibcmpd1118] it is -0.575 (inactive); for `COc1ccc2c(c1)O[C@@H]1COc3cc(OC)c(OC)cc3C1C2=O` (stereo not given in full) [euspeclibcmpd1700] it is 22.8 (active).
In the case of `C#CCCCCCCCCCCCc1ccco1` [euspeclibcmpd2261] it was -0.224 (inactive); in that of `O=C1C=CC(=C(c2ccc(O)cc2)c2ccc(O)cc2)C=C1` [euspeclibcmpd1770], 19.5 (active).
Turning to `COC(=O)c1c(OC)cc2c(c1C)Oc1c(Cl)c(O)c(Cl)c(C)c1C(=O)O2` [euspeclibcmpd1672], the “Srxn1-GFP intensity median modified Z-score” value was 0.324 (inactive).
In the case of `COc1cc(OC)c2c(=O)c(-c3ccc4c(c3)OCO4)coc2c1` [euspeclibcmpd1964] it was 0.515 (inactive).
Regarding `CS(=O)(=O)c1ccc(-c2coc(O)c2-c2ccccc2)cc1` [euspeclibcmpd2038], the “Srxn1-GFP intensity median modified Z-score” value was -0.358 (inactive).
In the case of `CN=C(C[N+](=O)[O-])NCCSCc1ccc(CN(C)C)o1` [euspeclibcmpd2160] it was -0.118 (inactive); in that of `CN(C)C1C(=O)C(C(=O)NCN2CCCC2)C(=O)C2(O)C(=O)C3C(=O)c4c(O)cccc4C(C)(O)C3CC12` (stereo not given) [euspeclibcmpd1955], -0.368 (inactive); in that of `CC(C)CCCC(C)C1CCC2C3=CCC4CC(O)CCC4(C)C3CCC21C` (stereo not drawn) [euspeclibcmpd1991], -0.131 (inactive).
In the case of `CCC(C)C1NC(=O)C(CCN)NC(=O)C(NC(=O)C(CCN)NC(=O)C(NC(=O)C(CCN)NC(=O)CCCCC(C)C)C(C)O)CCNC(=O)C(C(C)O)NC(=O)C(CCN)NC(=O)C(CCN)NC(=O)C(C(C)CC)NC1=O` (stereo not given) [euspeclibcmpd887] it was 0.477 (inactive); in that of `O=C(O)C(O)[C@H](O)[C@H](O)[C@H](O)[C@H](O)CO` (stereo partly drawn) [euspeclibcmpd2445], -0.00236 (inactive).
The figure for `Cc1[nH]c(=O)[nH]c1O` [euspeclibcmpd1742] is -0.283 (inactive); for `O=C(Oc1cccc2cccnc12)c1ccccc1` [euspeclibcmpd773] it is 12.8 (active).
For `CCN(CC)CCNC(=O)c1cc(S(C)(=O)=O)ccc1OC` [euspeclibcmpd525], the “Srxn1-GFP intensity median modified Z-score” value was -0.717 (inactive).
In the case of `COc1c2c(cc3occ(-c4ccc5c(c4)OCO5)c(=O)c13)OC(C)(C)C=C2` [euspeclibcmpd1957] it was 7.5 (active); in that of `CC1C(=NC(=O)C(NOC(C)(C)C(=O)O)c2csc(=N)[nH]2)C(=O)N1S(=O)(=O)O` (stereo not drawn) [euspeclibcmpd708], -0.0945 (inactive).
In the case of `COC(=O)C(c1ccccc1Cl)N1CCc2sccc2C1` (stereo not drawn) [euspeclibcmpd599] it was -0.316 (inactive).
The figure for `O=c1[nH]cnc2[nH]cnc12` [euspeclibcmpd1584] is 0.249 (inactive).
Regarding `CC(=O)O/C1=C2\C(C)[C@@H](OC(=O)C(O)[C@@H](NC(=O)c3ccccc3)c3ccccc3)C[C@@](O)([C@@H](OC(=O)c3ccccc3)C3[C@](C)(C1=O)[C@@H](O)C[C@H]1OC[C@@]31OC(C)=O)C2(C)C` (stereo not given in full) [euspeclibcmpd631], the “Srxn1-GFP intensity median modified Z-score” value was 0.274 (inactive).
In the case of `CCCCCCCCCCCCCCCCOP(=O)(O)OCC[N+](C)(C)C` [euspeclibcmpd1120] it was 1.47 (inactive); in that of `OC[C@@H](O)[C@@H](O[C@@H]1O[C@H](CO)[C@H](O)[C@H](O)[C@H]1O)[C@H](O)[C@@H](O)CO` [euspeclibcmpd2389], -0.142 (inactive); in that of `CC(=O)Nc1c(I)c(NC(C)=O)c(I)c(C(=O)O)c1I` [euspeclibcmpd867], -0.167 (inactive).
On to `COc1ccc(-c2oc3c(CC=C(C)C)c(O[C@@H]4O[C@H](CO)[C@@H](O)[C@H](O)[C@H]4O)cc(O)c3c(=O)c2O[C@@H]2O[C@@H](C)[C@H](O)[C@@H](O)[C@H]2O)cc1` [euspeclibcmpd2338], for which the “Srxn1-GFP intensity median modified Z-score” value was 0.366 (inactive).
The figure for `CC(O)CNS(=O)(=O)CC1CN(C(=O)C2CC2C)CCO1` (stereo not given) is 1.25 (inactive).
Regarding `c1ccc2c(CC3=NCCN3)cccc2c1` [euspeclibcmpd204], the “Srxn1-GFP intensity median modified Z-score” value was -0.697 (inactive).
In the case of `C=CC[S+]([O-])CC(N)C(=O)O` (stereo not given) [euspeclibcmpd2346] it was -0.228 (inactive).
In the case of `CC(=O)C(O)Nc1c(I)c(C(=O)NC(CO)CO)c(I)c(C(=O)NC(CO)CO)c1I` (stereo not given) [euspeclibcmpd459] it was -0.445 (inactive).
